Assay outcomes as filed in PubChem BioAssay.
Most compounds without a hit are left out; they make up all but 4.5% or so of the library.
HDAC3 inh – HDAC3 deacetylase inhibitors, primary screen, biochemical, fluorescence, cell-free homogeneous | hit rate 0.15% among 320,000 | Histone deacetylase 3 (Homo sapiens), O15379 | inhibition, % at 8.3 µM | recombinant HDAC3, fluorogenic peptide/trypsin coupled; in the data active means inhibition above about 26%, passing the limit was not always enough
Rce1 inh – yeast Rce1p protease inhibitors, primary screen, biochemical, fluorescence, cell-free homogeneous. yeast membranes, quenched prenylated peptide cleavage fluorescence. calls only. hit rate 0.27% among 290,000;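 active means fall in fluorescence gain of 50% or more versus controls, with final raw signal at or below 3038400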
Efflux pump mplx – inhibitors of Candida efflux pumps in yeast, primary screen, S. cerevisiae, Nile Red, multiplex | hit rate 0.44% among 330,000 | inhibition, % at 10 µM | S. cerevisiae Candida pump triplex;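 active means plate passing quality check with inhibition over a set limit, or well fluorescence over plate mean plus 4 SD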;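 further: Nile Red retained in pooled yeast measured as flow cytometry median fluorescence; higher means more Nile Red kept so more efflux inhibition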
Rtt109 Vps75 – inhibitors of C. albicans Rtt109/Vps75 HAT, primary screen, biochemical, ThioGlo CoA-SH fluorescence, plate reader; purified Rtt109/Vps75, 4 h; inhibition, % at 34.9 µM; hit rate 0.16% among 330,000;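 active means inhibition of at least 50% in every replicate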
Target sequence (Q5AAJ8 whole entry, looked up): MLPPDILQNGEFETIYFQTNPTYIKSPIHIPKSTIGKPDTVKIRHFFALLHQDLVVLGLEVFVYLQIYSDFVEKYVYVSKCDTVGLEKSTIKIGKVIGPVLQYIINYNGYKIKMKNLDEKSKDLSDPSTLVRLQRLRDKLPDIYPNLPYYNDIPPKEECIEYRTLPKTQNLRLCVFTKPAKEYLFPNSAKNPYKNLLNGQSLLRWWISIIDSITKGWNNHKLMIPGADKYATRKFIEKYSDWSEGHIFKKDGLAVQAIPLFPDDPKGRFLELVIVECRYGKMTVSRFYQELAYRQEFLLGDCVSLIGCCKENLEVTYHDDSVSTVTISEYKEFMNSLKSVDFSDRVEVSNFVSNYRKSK
ALR inh – inhibitors of human ALR sulfhydryl oxidase, primary screen, biochemical, H2O2 detection, HRP-luminol luminescence, single point. FAD-linked sulfhydryl oxidase ALR (Homo sapiens), P55789. hit rate 3.8% among 290,000. AID 485317, 2010. purified ALR, DTT oxidation. inhibition, % (concentration not given with the values);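 active means mean replicate inhibition above about 79%, with every replicate also reaching it, limit read from the data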
Target sequence (P55789 whole entry, looked up): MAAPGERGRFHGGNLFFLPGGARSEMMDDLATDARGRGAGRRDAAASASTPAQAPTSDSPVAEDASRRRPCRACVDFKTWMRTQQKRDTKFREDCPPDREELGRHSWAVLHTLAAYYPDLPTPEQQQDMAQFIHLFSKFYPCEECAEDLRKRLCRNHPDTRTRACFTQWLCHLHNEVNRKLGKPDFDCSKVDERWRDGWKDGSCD
GRK2 inh – compounds blocking aptamer binding on GRK2 – biochemical, human GRK2, bead flow cytometry, HTS, primary screen | hit rate 0.59% among 330,000 | Beta-adrenergic receptor kinase 1 (Homo sapiens), P25098 | inhibition of aptamer binding, % at 10 µM | FAM-aptamer displacement from GRK2;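 active means inhibition of aptamer binding above 40%, roughly 3 SD of noise, on plates passing a quality check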;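 further: median bead fluorescence of bound FAM aptamer so fluorescent compounds give negative values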
Numbers stand for hits; n = inactive; u = inconclusive; x = no result given; + = active, no number; ! = a repeat was not active.

SMILES | HDAC3 inh | Rce1 inh | Efflux pump mplx | Rtt109 Vps75 | ALR inh | GRK2 inh
O=C(CN(C(=O)CCC(=O)Nc1ccccn1)C1CCCC1)NCc1ccc(F)cc1 | n | n | n | n | n | n
Cc1c(NS(=O)(=O)c2cc(C(=O)NC(C)c3ccccc3)ccc2Cl)c(=O)n(-c2ccccc2)n1C (stereo not drawn) | x | x | x | n | x | x
CC(=O)C1=C(O)C(=O)N(c2ccc(Br)cc2)C1c1cccc(F)c1 (stereo not drawn) | n | n | n | n | x | n
Cc1ccc(NCc2nc3ccccc3n2C)cc1C | n | n | n | n | 98.2 | x
O=C(CSc1nc2ccccc2s1)Nc1ccc(Cl)c(C(=O)O)c1 | n | n | n | n | 99 | n
Nc1nc(SCc2ccc(Cl)cc2Cl)nc2nc3c(cc12)CCCC3 | n | n | n | n | 90.3 | n
CCCN1C(=O)c2ccccc2NC1c1ccc(OC)cc1O (stereo not drawn) | n | n | n | n | 88.2 | n
COc1ccc(C)cc1NC(=O)Cc1c(C(=O)O)n(C)c2ccccc12 | n | n | n | n | n | n
O=C(Cc1ccccc1F)NNC(=O)c1ccncc1 | n | x | n | n | n | n
C=CCOC(=O)/C=C/C(=O)NC(N)=O | n | n | n | n | 98 | n
CC1CCCCC12NC(=O)N(CC(=O)NNC(=O)c1ccc(Br)cc1)C2=O (stereo not drawn) | n | x | n | n | n | n
CN(C(=O)COc1ccc(Oc2ccccc2)cc1)C1CCS(=O)(=O)C1 (stereo not drawn) | n | n | n | n | n | n
Cc1ccc(NC2CCCN(C(=O)CCc3ccncc3)C2)cc1C (stereo not drawn) | n | n | n | n | 98.3 | n
CCOC(=O)c1c(/N=C/c2cccc([N+](=O)[O-])c2O)sc(C)c1C | n | n | n | n | 86 | n
c1ccc(N2CCOCCOCCOCCOCC2)cc1 | n | n | n | n | 99 | n
Cc1ccc(S(=O)(=O)Nc2ccc(NC(=O)Nc3cccc(C(F)(F)F)c3)cc2)cc1 | 31.0 | n | n | n | n | n
Cc1c(C(=O)Nc2ccc(S(=O)(=O)Nc3ncccn3)cc2)oc2ccccc12 | n | x | n | n | x | n
CCOc1ccccc1C(=O)NC(C(=O)N(C)c1c(N)n(Cc2ccccc2)c(=O)[nH]c1=O)C(C)C (stereo not drawn) | x | x | x | n | x | x
O=C(CSc1nc(O)cc(=O)n1-c1ccccc1)Nc1ccc(Br)cn1 | n | n | n | n | n | n
O=S(=O)(c1ccccc1C(F)(F)F)N1CCN(CC(O)COc2ccccc2F)CC1 (stereo not drawn) | n | n | n | n | n | n
COCCn1c(SCC(=O)Nc2cccc(F)c2)nc2c(c1=O)SCC2 | x | n | n | n | 99 | n
Cc1[nH]c(=O)[nH]c(=O)c1S(=O)(=O)Nc1cccc([N+](=O)[O-])c1C | n | n | n | n | n | n
COc1c(/C=N/Nc2ccc(C(=O)O)cc2)c(CCN(C)C(C)=O)cc2c1OCO2 | n | n | n | n | 97 | n
O=C(CCC(=O)N1CCN(c2cccc(Cl)c2)CC1)c1cccs1 | n | n | n | n | n | n
Oc1ccc(/C=N/Nc2cccc3cccnc23)c(O)c1 | n | n | n | n | 84 | n
SMILES | HDAC3 inh | Rce1 inh | Efflux pump mplx | Rtt109 Vps75 | ALR inh | GRK2 inh
Cc1ccc(OCCNC(=O)c2ccccc2SCC(=O)N2CCCC2)cc1 | n | n | n | n | n | n
CC(C)C1CC(C(=O)Nc2ccccc2)C(=O)O1 (stereo not drawn) | n | n | n | n | n | n
COc1ccc(NC(=O)CSc2nnc(C)n2C2CCCCC2)cc1 | n | x | n | n | n | n
Cn1c(N/N=C/c2ccccc2)nc2sc3c(c2c1=O)CCC3 | n | n | n | n | 92.1 | n
C=CCn1c(SCC(=O)Nc2nc(C)cs2)nnc1C(C)NC(=O)c1ccccc1Cl (stereo not drawn) | n | n | n | n | 94 | n
Cc1cc(C)c(C)c(S(=O)(=O)NCc2ccc(C(=O)NCC3CCCO3)cc2)c1C (stereo not drawn) | x | n | n | n | n | n
O=C(CSc1ccccc1)NCc1ccco1 | n | n | n | n | n | n
CCN(CC)C(=O)[C@H]1C[C@H](CC(=O)NC(C)(C)C)C(=O)N2CCc3c([nH]c4cc(CCC(=O)N(C)C)ccc34)[C@]12C | x | x | n | n | x | 50
COCCn1c(SCC(=O)NC(C)c2ccc(F)cc2)nc2ccccc21 (stereo not drawn) | n | n | n | n | n | n
O=C(C1CC(=O)N(c2ccc3c(c2)OCCO3)C1)N1CCCC(C(F)(F)F)C1 (stereo not drawn) | n | n | n | n | n | n
O=C(O)/C=C/c1cn(Cc2ccccc2)nc1-c1cccnc1 | n | n | n | n | n | n
CCCCCCC(=O)N(O)C1CC(=O)N(c2ccc(Cl)cc2)C1=O (stereo not drawn) | 62.9 | n | n | n | n | n
CCn1c(-c2ccc(N)cc2)nc2ccccc21 | n | u | n | n | 91.7 | n
COc1ccc(-n2nc(C(=O)c3cccs3)cc(-c3nc4ccccc4[nH]3)c2=N)cc1 | n | n | n | n | x | n
Cc1ccc(NC(=O)CSc2nc(O)cc(=O)n2-c2ccc(C)cc2)cc1 | n | n | n | n | 99.7 | n
CC(CNC(=O)C1CCCN(S(=O)(=O)N2CCOCC2)C1)c1ccccc1 (stereo not drawn) | n | n | n | n | n | n
CC(=O)Nc1ccc(S(=O)(=O)NCC(=O)N2CCN(S(=O)(=O)c3cccs3)CC2)cc1 | n | x | n | n | x | n
CCOc1ccc(N2C(=O)CNC2=S)cc1 | n | n | n | n | 90.9 | n
O=C(Nc1ccc(F)c(Cl)c1)Nn1cnnc1 | n | n | n | n | n | n
CC(=O)c1cccc(NC(=O)NNC(=O)c2ccc(-c3ccccc3)cc2)c1 | n | n | n | n | n | n
Cc1cc(C(=O)O)ccc1-c1ccc(/C=C2\SC(=O)N(CC(=O)Nc3ccc4c(c3)OCO4)C2=O)o1 | n | n | n | n | n | n
O=C(NC(=S)N1CCCc2ccccc21)c1ccccc1 | n | n | n | n | 99 | n
C#CCOCCOCCOCCNc1nc(N2CCN(C(=O)[C@H](CC(N)=O)n3cc(C(N)[C@@H](C)CC)nn3)CC2)nc(N2CCN(C(=O)[C@H](CCC(=O)O)n3cc([C@@H](N)CCCCN)nn3)CC2)n1 (stereo partly drawn) | n | x | n | n | n | n
Cc1ccc(OCC(=O)NCc2ccccn2)cc1 | n | n | n | n | n | n
CC1CCC(C(C)C)C2=C1C(C#N)(C#N)C(C#N)(C#N)C(c1ccccc1)N2 (stereo not drawn) | n | n | n | n | 94.4 | n
SMILES | HDAC3 inh | Rce1 inh | Efflux pump mplx | Rtt109 Vps75 | ALR inh | GRK2 inh
O=C(c1cccc(F)c1)N1CCN=C1SCc1cccnc1 | n | n | n | n | 100 | n
CN1CCc2cccc3c2[C@H]1Cc1ccc(O)c(O)c1-3 | n | n | n | 100! | 99 | n
CCc1c(O)nc(SCC(=O)Nc2ccc(Br)cc2)n(-c2ccc(C)cc2)c1=O | n | n | n | n | 96 | n
Cc1cc(N/N=C/c2ccccc2O)c2ccccc2n1 | n | n | n | n | 98.7 | n
CC12CC3CC(C)(C1)CC(C(=O)Nc1nncs1)(C3)C2 | n | n | n | n | n | n
COc1ccc(CCNC(=O)C2CCC(C(C)(C)C)CC2)cc1OC (stereo not drawn) | n | n | n | n | n | n
CC(=O)C1=C(O)C(=O)N(Cc2ccccc2)C1c1ccc(N(C)C)cc1 (stereo not drawn) | n | n | n | n | 95.7 | n
